The values below come from PubChem BioAssay AID2732 (Emory University Molecular Libraries Screening Center, 2010).

Screen size: about 220,000 compounds; about 8,200 (3.7%) were called active. This is one part of a sample in which actives are shown more often than they occur. Values without a mark were called inactive.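 The calls were made as follows: active = compounds that reduced the stress-induced luciferase reporter signal by more than about 70% of percent inhibition (limit read from the data); inactive = the rest.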

The test can be described thus: blockers of ER-stress CHOP reporter expression – cell-based, unfolded protein response, luciferase reporter, primary screen (AID 2732).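 Also: 0% = tunicamycin plus vehicle and 100% = wells without tunicamycin.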 The following applies: CHO-K1 CHOP-promoter luciferase, tunicamycin-induced, 15-18 h; at 10 µM; active compounds read high.
For the molecule `C/C=C/C(=O)Nc1ccc(N2CCN(c3ccc(C(F)(F)F)cn3)CC2)nc1`, the inhibition was 1.12%.

`O=C1NC[C@@H](Cc2ccc(O)cc2)N(CCc2cccc(F)c2)C1=O`: the inhibition was -6.82%.

On to `Cc1n[nH]c(=S)n1/N=C/c1ccc(Br)o1`, for which the inhibition was 14.2%.

As to `O=S(=O)(c1ccc(F)cc1)N1CC=C(c2ccccc2)CC1`, the inhibition is 5.87%.

Consider `COc1ccc(/C=C/C(=O)Nc2c(C)nn(C)c2C)cc1COc1ccc(Br)cc1`, for which the inhibition was 105% (active).

On to `Cc1ccc(-n2cnc3ncnc(-c4ccccc4)c32)cc1`, for which the inhibition was -3.5%.

With `Cc1cc(Oc2ccc(Cl)cc2)nc(SCC(=O)c2ccccc2)n1`, the inhibition is 70.2% (active).

As to `CCOC(=O)c1c(NC(=S)Nc2ccccc2C)sc2c1CCC2`, the inhibition is 34.1%.

Regarding `O=C(CCC(=O)OCc1ccc(Cl)cc1)Nc1ccccc1`, the inhibition is 0.59%.

As for `COc1cc(OC)nc(S(C)(=O)=O)n1`, the inhibition was -18.2%.

Consider `Cc1cnc(NC(=O)c2ccccn2)s1`, for which the inhibition was 8.8%.

Regarding `CCC(C)c1ccc(O)c(/C=N/O)c1` (configuration not stated), the inhibition was 71.8% (active).

As for `Cc1ccc(-n2c(SCC(=O)Nc3ncc(Cl)cc3Cl)nc3ccccc32)cc1`, the inhibition was 49.5%.

Turning to `COC(C[C@H](O)CC(=O)COCc1ccccc1)OC`, the inhibition is 17.8%.

As to `O=C(NNC(=S)Nc1ccc(F)cc1)[C@H]1C[C@@H]1c1ccccc1`, the inhibition was 5.39%.

In the case of `NCC(=O)c1cccc2ccc[n+]([O-])c12`, the inhibition is -8.9%.

As for `COc1ccc2c(CC(=O)OCC(=O)NC(N)=O)coc2c1`, the inhibition is 8.09%.

With `CCOC(=O)c1ccc2c(c1)nc(SCC(=O)NC(C)C)n2CC`, the inhibition is 76% (active).

Take `O=C1N=C(N2CCc3ccccc3C2)S/C1=C\c1ccc(O)cc1`: the inhibition is -2.8%.

For `COc1ccc(OCC(O)CNCCNc2nccc(C(F)(F)F)n2)cc1` (configuration not stated), the inhibition is 3.94%.

With `Cn1nc(C(C)(C)C)c([N+](=O)[O-])c1C(N)=O`, the inhibition is 1.68%.

For the molecule `COc1ccc(F)cc1S(=O)(=O)N1CCCCC1`, the inhibition was 10.6%.

As to `Fc1ccc(N2CCN(Cc3cnc(Oc4ccc(Br)cc4)s3)CC2)cc1`, the inhibition is 21%.

Regarding `Cc1ccc(C(=O)Nc2nnc(-c3cccs3)s2)cc1C`, the inhibition is 48.9%.

Take `O=C(Nc1nnc(Cc2ccc(Cl)cc2)s1)c1ccncc1`: the inhibition is 2.85%.

For `O=C(CCNc1n[nH]c(=O)[nH]c1=O)N/N=C\c1ccc(Br)cc1`, the inhibition is -14.4%.

Regarding `CCOC(=O)C1=C(O)CSC1=Nc1cccc(Cl)c1`, the inhibition is 12.7%.

`CC(C)(C)c1ccc(Oc2ccc(N)cc2)cc1`: the inhibition is 107% (active).

Regarding `Cc1ccc(OCC(O)CN2CCN(CC(O)COc3ccc(C)cc3Cl)CC2)c(Cl)c1` (configuration not stated), the inhibition was 93.5% (active).

With `O=C(CN1CCN(C2CCCCC2)CC1)Nc1ccccc1N1CCCCC1`, the inhibition was 59.2%.

Take `S=C(Nc1cccc(Cl)c1)Nc1ccc2cn[nH]c2c1`: the inhibition was -22.9%.

Consider `Cc1cccc(C(=O)Nc2ccccc2N2CCN(c3ccc(F)cc3)CC2)c1`, for which the inhibition was 30.4%.

Turning to `COc1ccc2nc(NC(=O)c3ccc(Br)s3)sc2c1`, the inhibition was 95.9% (active).

For `CC(=O)/C(=N\Nc1ccc(Cl)cc1Cl)Sc1cccc2cccnc12`, the inhibition is 93.6% (active).

As for `CCOC(=O)C1CCN(c2c(Nc3cc(C)cc(C)c3)c(=O)c2=O)CC1`, the inhibition is 4.73%.

As for `CCc1ccc2nc3sc(C(=O)Nc4nnc(CC)s4)c(N)c3cc2c1`, the inhibition was 76.2% (active).

For `COCCn1nnnc1C(c1ccccc1Cl)N1CCN(c2ccccc2OC)CC1` (configuration not stated), the inhibition is 81.6% (active).

In the case of `O=C(c1ccco1)N1CCN(CCOc2ccccc2)CC1`, the inhibition is 1.67%.

With `O=C(Cc1ccccc1)N1N=C(c2ccncc2)CC1(O)C(F)(F)F` (configuration not stated), the inhibition is 4.37%.

As to `O=C(C(Cl)Cl)N1CCN(c2ccccn2)CC1`, the inhibition is 23.1%.

`CCOC(=O)C1=NN(c2ccc(Cl)cc2)/C(=C/C2=NCCc3cc(OC)c(OC)cc32)S1`: the inhibition is -5.16%.

For the molecule `COc1ccc(CCNS(=O)(=O)c2cccc3cccnc23)cc1OC`, the inhibition was 0.78%.

Turning to `CC(C)(C)C(=O)NNC(=O)c1ccc(Oc2cc(Cl)cc(Cl)c2)o1`, the inhibition is 1.32%.

Turning to `O=C(NCC(c1cccs1)N1CCOCC1)c1cc(-c2ccccn2)nc2ccccc12` (configuration not stated), the inhibition is 7.03%.

Take `CCOC(=O)c1c(N)nn(C(=O)c2ccccc2)c1-c1ccccc1`: the inhibition was 72.5% (active).

On to `O=C(O)/C=C/c1ccc2c(c1)OCCO2`, for which the inhibition was -23.6%.

As to `Nc1ccc2nn(-c3ccc(Cl)cc3)nc2c1`, the inhibition was 30.4%.

With `Cn1c(=O)oc2cc(S(=O)(=O)N3CCC(C(=O)Nc4ccc(OC(F)(F)F)cc4)CC3)ccc21`, the inhibition was 12%.

Consider `Cc1cc(NC(=O)Nc2ccc(Cl)cc2)n(-c2ccccc2)n1`, for which the inhibition was 10.7%.

In the case of `CCOC(=O)c1cc2cc(-c3c(C(=O)OCC)oc4cc(O)cc(O)c4c3=O)ccc2o1`, the inhibition is 105% (active).

Take `COc1ccc(S(=O)(=O)Nc2c(C)n(C)n(-c3ccccc3)c2=O)cc1`: the inhibition is -21.7%.

On to `Cc1ccccc1Nc1c(-c2ccccc2)nc2ncccn12`, for which the inhibition was 1.44%.

For the molecule `CCCCCCn1c(CN2CCCC(C)C2)nc2c1c(=O)n(C)c(=O)n2C` (configuration not stated), the inhibition was 97.9% (active).

Turning to `NC(=O)c1c(NC(=O)CSc2nc(N)cc(=O)[nH]2)sc2c1CCCC2`, the inhibition is 15.3%.

For the molecule `CCOC(=O)C1CCN(c2ncnc3c2oc2ccc(Br)cc23)CC1`, the inhibition was 21.9%.

In the case of `O=C(NCC1COc2ccccc2O1)C1(c2ccccc2)CCCC1` (configuration not stated), the inhibition was 17.7%.

With `CCOC(=O)c1c(NC(=O)C2CCN(S(=O)(=O)c3ccc(Cl)cc3)CC2)sc2c1CCCC2`, the inhibition was 15.6%.

As for `C=CCn1c(SCc2c(C)noc2C)nc2sc3c(c2c1=O)CCC(C)C3` (configuration not stated), the inhibition is 25.9%.

Turning to `Cc1ccc(Nc2nc(CSc3nnnn3-c3ccccc3)cc(=O)[nH]2)cc1`, the inhibition was 81.8% (active).

Turning to `CCCN(CCC)c1ccc(C(O)c2nnc(-c3ccccc3)o2)cc1` (configuration not stated), the inhibition was 91.7% (active).

Take `Cc1ccc(C(=O)N/C(=C\c2ccco2)C(=O)NC2CCS(=O)(=O)C2)cc1` (configuration not stated): the inhibition is 10.1%.

Take `Clc1ccc(CSc2nnc3c(n2)[nH]c2ccccc23)cc1`: the inhibition was 10.8%.

Take `CC(C)n1c(=S)[nH]c2cc(C(F)(F)F)ccc21`: the inhibition is 22.9%.

As for `Cc1cc(C(=O)NCCc2ccc(Cl)cc2)n(-c2ccccc2)n1`, the inhibition is 16.9%.

For the molecule `CSc1nnc(SCc2nc3sc(C(=O)O)c(C)c3c(=O)[nH]2)s1`, the inhibition is 3.13%.

On to `CCOc1cc(NC(=O)c2ccccn2)c(OCC)cc1NC(=O)c1ccc(OC)cc1`, for which the inhibition was -5.86%.

In the case of `S=C(NNC(=S)NC1CC2CCC1C2)NC1CC2C=CC1C2` (configuration not stated), the inhibition is 12.8%.

As for `COc1ccccc1NC(=O)CCCc1c[nH]c2ccccc12`, the inhibition is 0.61%.

Regarding `CC(C)NC(=O)c1ccc(Cl)cc1Cl`, the inhibition is 12.1%.

For the molecule `O=C(Nc1ccccc1)Nc1ccc(C(F)(F)F)cn1`, the inhibition is -1.82%.

Turning to `Cc1ccc(-c2noc(CCC(N)=O)n2)cc1`, the inhibition was 10.7%.

Consider `Cc1cc(C)nc(NC(=O)/C=C/c2ccc(Cl)cc2)n1`, for which the inhibition was 8.16%.

Take `CSc1nc2sc3c(c2c(=O)[nH]1)CCc1ccccc1-3`: the inhibition was 106% (active).

As to `COC(=O)CSc1ncnc2c1cnn2-c1ccc(C)cc1C`, the inhibition is -4.08%.

Take `C=CCN(CC=C)S(=O)(=O)c1ccc(C(=O)Nc2nc3c(s2)CCc2ccccc2-3)cc1`: the inhibition was 71% (active).

Take `O=c1cc(N2CCCCC2)c(-c2ccccc2)nn1Cc1cccc(F)c1`: the inhibition was 74.7% (active).

On to `Cn1c(=O)c2c(nc(NCCc3ccccc3)n2Cc2ccccc2)n(C)c1=O`, for which the inhibition is 61.2%.

`N#CCC(=O)N/N=C/c1cn(Cc2ccc3ccccc3c2)c2ccccc12`: the inhibition is 1.95%.

Consider `CCCCC(CCC(=O)Nc1ccc(C(=O)OCC)cc1)C(=O)O` (configuration not stated), for which the inhibition is 14.7%.

Turning to `COc1ccc(CCN2C(=O)CC(N3CCC(C(N)=O)CC3)C2=O)cc1OC` (configuration not stated), the inhibition is -9.45%.

Take `CCCCCCCC(=O)OC(CN1CCCCCC1)CN1CCCC1=O` (configuration not stated): the inhibition is 4.3%.

As for `Nc1nnc(SCC(=O)NC2CCCc3ccccc32)s1` (configuration not stated), the inhibition is 12.6%.

As for `O=C(c1ccccc1)c1ccc2nc(N3CCCCC3)c3nncn3c2c1`, the inhibition is 19.1%.

Consider `Cc1ccsc1/C=N/NC(=O)Cc1cc(=O)[nH][nH]1`, for which the inhibition is 10.3%.

Take `COc1ccccc1Oc1ccc(S(=O)(=O)Nc2cccnc2)cc1`: the inhibition was 44.6%.

Consider `Cc1cnc(NC(=O)CSc2c(Cl)cccc2Cl)s1`, for which the inhibition is 74.4% (active).

As for `Cc1c(CCC(=O)O)c(=O)oc2cc3occ(-c4ccccc4)c3cc12`, the inhibition is 37.1%.

In the case of `CCOC(=O)CN1CCC(c2ccccc2)CC1`, the inhibition is 8.89%.

On to `Cc1nc(Cl)c(C#N)c2c1CCCC2`, for which the inhibition was 18.3%.

Consider `CCOc1ccc2nc(/N=C/c3nc(-c4ccccc4)oc3O)sc2c1`, for which the inhibition is 73.9% (active).

`CCC(C)NC(=O)c1c(N)n(/N=C/c2cccs2)c2nc3ccccc3nc12` (configuration not stated): the inhibition is 67.4%.

For the molecule `CCCc1ccc(C(=O)[C@@H]2[C@@H](C(C)=O)N3c4ccc(F)cc4C=C[C@@H]3[C@@]23C(=O)Nc2ccccc23)cc1`, the inhibition was 72.2% (active).

In general, inhibition refers to the change of the read-out against control, counted positive when it falls.
